In PubChem BioAssay:
Activity calls are given as the source filed them.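 Rule for the calls, unless noted: active = NADPH fluorescence slope more negative than the mean of all samples by about 3 SD, 99.7% confidence; inactive = the rest.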

What was measured:
[1] = inhibitors of TNFa-induced NFkB p65 translocation, primary screen, imaging, HUVEC, MLSMR starter and 10KST1 sets (AID 438;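 active = inhibition above 20% together with a positive visual image hit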;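 note: compound added about 3h40 before a 20 min TNFalpha stimulation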;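 for inhibition: signal is the nuclear over cytoplasmic p65 intensity ratio per well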); details: HUVEC TNFa-induced p65 nuclear translocation; cell count: measured here: nuclei count (cytotoxicity indicator), at 2.08 µM; inhibition: at 2 µM, stronger effect = higher value, 0% TNFa-plus-vehicle, 100% no-TNFa wells
[2] = inhibitors of mutant huntingtin aggregation, primary screen, imaging, exon1htt(103Q)mCFP cells, high-content imaging (AID 483;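 active = visual image review flags a hit and inhibition of aggregation exceeds 20%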;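 note: compound exposure lasted 3 days before fixation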;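 for nuclei count: percent of the per-plate median nuclei count of sample wells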); details: exon1htt(103Q)mCFP cell line, aggregate imaging, at 2 µM; inhibition of aggregation: stronger effect = higher value; nuclei count: measured here: cell count, toxicity
[3] = inhibitors of E-selectin induction by TNFa, primary screen, imaging, HUVEC, immunofluorescence, MLSMR starter and 10KST1 sets (AID 487;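 active = visually confirmed hit in the image check and inhibition above 20%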;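 for inhibition: signal is fraction of cell area covered by stained E-selectin grains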;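 for nuclei count: 100% = median nuclei count of all wells on the same plate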); details: HUVEC TNFalpha-induced E-selectin immunofluorescence imaging, at 2 µM; inhibition: stronger effect = higher value; nuclei count: measured here: cell number, toxicity
[4] = biological target: Voltage-gated potassium channel subunit beta-2 (Rattus norvegicus) (UniProt P62483); assay: KvBeta enzyme negative modulators, primary screen, biochemical, NADPH fluorescence (AID 622;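 active = fluorescence slope higher than the sample average by over 3 SD, cut at about -0.22 in these data, passing the limit was not always enough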;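 note: slope of raw intensity against log time taken from 70 to 1610 s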); details: recombinant KvBeta, 4-cyanobenzaldehyde reduction, at 10 µM, stronger effect = higher value
Sequence of Voltage-gated potassium channel subunit beta-2 (Rattus norvegicus) (P62483 whole entry, looked up): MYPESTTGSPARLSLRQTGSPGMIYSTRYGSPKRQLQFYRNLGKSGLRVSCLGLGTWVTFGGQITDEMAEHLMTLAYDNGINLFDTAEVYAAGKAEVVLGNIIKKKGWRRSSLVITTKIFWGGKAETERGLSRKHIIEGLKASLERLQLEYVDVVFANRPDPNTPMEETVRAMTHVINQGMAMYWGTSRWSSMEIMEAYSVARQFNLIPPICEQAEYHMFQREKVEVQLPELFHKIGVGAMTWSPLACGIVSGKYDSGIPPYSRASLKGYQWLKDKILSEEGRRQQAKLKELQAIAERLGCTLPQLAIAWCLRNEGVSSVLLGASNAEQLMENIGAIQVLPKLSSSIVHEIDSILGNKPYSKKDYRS

[5] = biological target: Voltage-gated potassium channel subunit beta-2 (Rattus norvegicus) (UniProt P62483); assay: KvBeta positive modulators, primary screen, biochemical, NADPH fluorescence (AID 623); details: Recombinant KvBeta, NADPH fluorescence decrease slope, 10 min; at 10 µM; stronger effect = lower value;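 note: fluorescence intensity change per second fitted from 20 to 320 s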
[6] = biological target: Alpha-2C adrenergic receptor (Homo sapiens) (UniProt P18825); assay: modulators of alpha2C/GIRK thallium flux, primary screen, cell-based, HEK293 alpha2C/GIRK1/2 (AID 624;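 active = fluorescence slope after compound addition differing from the mean of all screened samples at 99.7% confidence, in either direction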;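 note: slope of fluorescence ratio to pre-addition baseline per second over 15 to 24 s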); details: thallium flux BTC fluorescence, at 10 µM, actives lie on both sides
Sequence of Alpha-2C adrenergic receptor (Homo sapiens) (P18825 whole entry, looked up): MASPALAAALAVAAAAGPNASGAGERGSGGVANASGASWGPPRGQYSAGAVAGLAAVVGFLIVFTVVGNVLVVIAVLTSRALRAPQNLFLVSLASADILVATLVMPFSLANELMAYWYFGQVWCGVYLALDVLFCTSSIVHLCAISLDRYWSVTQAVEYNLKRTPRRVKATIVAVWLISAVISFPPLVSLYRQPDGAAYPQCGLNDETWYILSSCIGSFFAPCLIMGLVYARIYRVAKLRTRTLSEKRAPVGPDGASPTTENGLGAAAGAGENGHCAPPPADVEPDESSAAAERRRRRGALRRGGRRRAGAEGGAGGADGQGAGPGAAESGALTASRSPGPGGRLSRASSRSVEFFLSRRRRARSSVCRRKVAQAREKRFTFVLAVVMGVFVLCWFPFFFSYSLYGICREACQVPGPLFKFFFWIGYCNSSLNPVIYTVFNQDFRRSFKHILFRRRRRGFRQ

[7] = inhibitors of Sendai virus-induced IRF3 signaling, primary screen, TLR/RLR signaling modifier project, cell-based, Sendai virus stimulus, luciferase, 10K MLSCN set (AID 602276;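 active = inhibition at or above 50% at 10 µM; inactive = inhibition below 50%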;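 note: firefly luciferase from ISG56 promoter only with Renilla not read in this screen; 0% = Sendai virus plus DMSO and 100% = medium plus DMSO without virus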); details: HEK293 RL24 IRF3 luciferase reporter, at 10 µM, stronger effect = higher value
[8] = inhibitors of poly I:C-induced TLR3 signaling, primary screen, cell-based, poly I:C stimulus, luciferase, 10K MLSCN set (AID 602277;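 active = inhibition of the reporter signal at or above 50%; inactive = inhibition below 50%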); details: HEK293-TLR3 RL24 IRF3 luciferase reporter, at 10 µM, stronger effect = higher value

Compound | cell count [1] | inhibition [1] | inhibition of aggregation [2] | nuclei count [2] [%] | inhibition [3] | nuclei count [3] [%] | fluorescence slope [4] | NADPH fluorescence slope [5] | slope [6] | inhibition [7] | inhibition [8]
CCC1CCCCN1C(=O)C1CC(c2cc(Cl)c(OC)cc2OC)=NO1 (centres undefined) | 411 | 6.8% (inactive) | 1.6% (inactive) | 108 | -8.7% (inactive) | 168 | -0.504 (inactive) | 2e-05 (inactive) | 0.00725 (inactive) | -1.49% (inactive) | -30.3% (inactive)
Cc1cc(C)nc(NC(=O)c2c(-c3c(Cl)cccc3Cl)noc2C)n1 | 648 | 2% (inactive) | 3.9% (inactive) | 95.5 | -7.8% (inactive) | 109 | -0.435 (inactive) | 7.7e-06 (inactive) | 0.00547 (inactive) | -2.48% (inactive) | 7.12% (inactive)
CCN(CC)C(=O)C1=C(C)Nc2nnnn2C1c1cccnc1 (centres undefined) | 346 | 9.3% (inactive) | 11.2% (inactive) | 102 | -55.9% (inactive) | 109 | -0.567 (inactive) | 1.1e-05 (inactive) | 0.0059 (inactive) | 11.8% (inactive) | 16.8% (inactive)
CC(C)c1ccc(NC(=O)CCNS(=O)(=O)c2cccc3nonc23)cc1 | 669 | -6.5% (inactive) | 24.6% (inactive) | 98 | -55.8% (inactive) | 106 | -0.544 (inactive) | 2.2e-05 (inactive) | 0.00564 (inactive) | 16.4% (inactive) | 24.2% (inactive)
CCN(CCCNS(=O)(=O)c1ccc2c(c1)oc(=O)n2C)c1cccc(C)c1 | 740 | -0.6% (inactive) | -22.6% (inactive) | 110 | -21.3% (inactive) | 102 | -0.574 (inactive) | 9.4e-07 (inactive) | 0.00612 (inactive) | 18.1% (inactive) | 32.9% (inactive)
CCOC(=O)C1CCCN(c2c(Nc3ccc(C)c(C)c3)c(=O)c2=O)C1 (centres undefined) | 613 | 9% (inactive) | 2.3% (inactive) | 104 | -103% (inactive) | 131 | -0.539 (inactive) | 6.2e-06 (inactive) | 0.00607 (inactive) | -6.09% (inactive) | 32.9% (inactive)
COc1ccc(NC(=O)C(C)Oc2ccc(/C(C)=N\O)cc2)cc1 (centres undefined) | 581 | 2.7% (inactive) | 13.8% (inactive) | 114 | 24.1% (inactive) | 105 | -0.307 (inactive) | 3.7e-05 (inactive) | 0.00609 (inactive) | 14.5% (inactive) | 19.2% (inactive)
CCC1(c2ccc(F)cc2)NC(=O)N(CC(=O)c2ccc[nH]2)C1=O (centres undefined) | 556 | -20.6% (inactive) | 6.8% (inactive) | 99.9 | -36.7% (inactive) | 114 | -0.419 (inactive) | -4.1e-05 (inactive) | 0.00348 (inactive) | 4.26% (inactive) | 27% (inactive)
CCOc1ccc(N(CC(=O)NCc2ccco2)S(=O)(=O)c2ccc(OC)c(OC)c2)cc1 | 429 | 3.5% (inactive) | -2.6% (inactive) | 110 | -45.5% (inactive) | 110 | -0.409 (inactive) | 4.2e-05 (inactive) | 0.0072 (inactive) | 3.08% (inactive) | 30.5% (inactive)
